System: Pseudomonas aeruginosa PA14 wild type
Test: respiration area under curve with compound as sole nitrogen source, 24 h (OmniLog AUC (arbitrary units)); higher = more respiration / better utilisation as nitrogen source
Protocol: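 Biolog Phenotype MicroArray plates PM6-PM8: each di/tripeptide is the sole nitrogen source (IF-0 medium with succinate/ferric citrate and dye mix A). Tetrazolium reduction was read in the OmniLog every 15 min for 24 h at 37°C and summarised as area under the respiration curve (arbitrary units). The paper counts values below 2000 as no respiration and above 8000 as solid respiration. Replicate datasets are averaged.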

| SMILES | respiration area under curve |
| --- | --- |
| CC(C)C[C@H](NC(=O)CNC(=O)CN)C(=O)O (plate: PM8) | 10400 (active) |
| CC(C)C[C@@H](NC(=O)CNC(=O)CN)C(=O)O (plate: PM8) | 5880 (active) |

Source: the supplement of paper PMC4206461
